In PubChem BioAssay AID743150 (Broad Institute, 2013):
Results with a measured potency or affinity are listed apart. The source made the active and inactive calls. How the calls were made is not given here.

Assay: cytotoxicity in OVCAR4 cells, dose response, cytotoxicity control for PAX8 inhibitor project, cell-based, plate reader, dry powder, SA11 (AID 743150)
Details: series mostly up to 35 µM

| SMILES | outcome |
| --- | --- |
| COc1ccccc1C#Cc1ccc([C@@H]2[C@@H](C#N)N(C(=O)C3CCCCC3)[C@H]2CO)cc1 | inactive |
| Cc1ccccc1OCC(=O)Nc1cccc(C(=O)O)c1 | inactive |
| N#C[C@H]1[C@@H](c2ccc(C3=CCCC3)cc2)[C@@H](CO)N1C(=O)NC1CCCCC1 | inactive |
| O=C(Nc1ccc(OCC(F)(F)C(F)F)c(C(F)(F)F)c1)c1ccccc1O | inactive |
| N#C[C@@H]1[C@@H](c2ccc(-c3cccc(F)c3)cc2)[C@H](CO)N1C(=O)NC1CCCC1 | inactive |
| O=C(CN1C(=O)c2ccccc2S1(=O)=O)c1ccccc1Cl | inactive |
| COc1cccc(C#Cc2ccc([C@H]3[C@@H](CO)N(C(=O)c4ccccn4)[C@H]3C#N)cc2)c1 | inactive |
| N#C[C@H]1[C@@H](c2ccc(C#CC3CCCCC3)cc2)[C@@H](CO)N1S(=O)(=O)c1ccccc1 | inactive |
| O=C1/C(=C/c2cccc(Br)c2)SC(=S)N1CCC(=O)N(CCO)c1ccccc1 | inactive |
| O=C(C[C@H]1CC[C@H]2[C@@H](COC[C@@H](O)CN2S(=O)(=O)c2cccc(Cl)c2)O1)Nc1ccc(-c2ccccc2)cc1 | inactive |
| O=C(NCCc1ccccc1)c1ccc2c(c1)OCCCO2 | inactive |
| Cc1nc2sc(C(c3ccco3)N3CCN(C(c4ccccc4)c4ccccc4)CC3)c(O)n2n1 (stereo unspecified) | inactive |
| C[C@H](CO)N1C[C@H](C)[C@@H](CN(C)Cc2ccc(C(F)(F)F)cc2)Oc2ccc(NS(=O)(=O)c3ccccc3)cc2CC1=O | inactive |
| COC(=O)[C@@]1(CCS(=O)(=O)c2ccccc2)N=C(c2ccc(OCCCO)cc2)O[C@H]1c1ccccc1 | inactive |
| C[C@H]1CN([C@@H](C)CO)C(=O)Cc2cc(NC(=O)NC3CCCCC3)ccc2O[C@@H]1CN(C)Cc1ccc(-c2ccccc2)cc1 | inactive |
| N#C[C@@H]1[C@@H](c2ccc(C3=CCCCC3)cc2)[C@@H](CO)N1C(=O)NC1CCCCC1 | inactive |

| SMILES | outcome |
| --- | --- |
| N#C[C@@H]1[C@H](c2ccc(C#Cc3ccc(F)cc3)cc2)[C@@H](CO)N1C(=O)Nc1ccc(F)cc1 | inactive |
| C[C@H](CO)N1C[C@H](C)[C@@H](CN(C)Cc2ccc(-c3ccccc3)cc2)Oc2ccc(NC(=O)C3CC3)cc2CC1=O | inactive |
| O=C(/C=C/c1ccccc1)Nc1cccc(C(=O)O)c1 | inactive |
| CC(=O)N1CCOc2ccc(S(=O)(=O)N3CCN(c4cccc(C(F)(F)F)c4)CC3)cc21 | inactive |
| C[C@H](CO)N1C[C@H](C)[C@@H](CN(C)Cc2ccc(C(F)(F)F)cc2)Oc2ccc(NS(=O)(=O)c3ccc(Cl)cc3)cc2CC1=O | inactive |
| N#C[C@H]1N[C@H](CO)[C@@H]1c1ccc(C#Cc2ccccc2F)cc1 | inactive |
| N#C[C@@H]1[C@@H](c2ccc(-c3ccccc3F)cc2)[C@@H](CO)N1C(=O)C1CCC1 | inactive |
| CCCn1c(C)cc(C(=O)CN2C(=O)c3ccccc3S2(=O)=O)c1C | inactive |
| CCc1ccc(/C=C2\SC(=S)N(CCCC(=O)N(CCO)c3ccccc3)C2=O)cc1 | inactive |
| N#C[C@@H]1[C@@H](c2ccc(C#Cc3ccccc3F)cc2)[C@H](CO)N1C(=O)C1CCCCC1 | inactive |
| C[C@@H]1CN([C@H](C)CO)C(=O)CCCn2nncc2CO[C@H]1CN(C)Cc1ccc(Oc2ccccc2)cc1 | inactive |
| N#C[C@H]1[C@H](c2ccc(C#CC3CCCC3)cc2)[C@@H](CO)N1C(=O)Nc1ccc(F)cc1 | inactive |
| N#C[C@H]1[C@@H](c2ccc(C#Cc3cccc(F)c3)cc2)[C@@H](CO)N1C(=O)C1CCCC1 | inactive |
| COCC(=O)N1[C@H](CO)[C@H](c2ccc(-c3cccnc3)cc2)[C@@H]1C#N | inactive |
| O=C(CN1C(=O)c2ccccc2S1(=O)=O)c1ccc(Cl)cc1Cl | inactive |
